Test results as given in PubChem BioAssay AID1117313 (National Center for Advancing Translational Sciences (NCATS), 2015).
Calls of active or inactive are those of the source. Calls come from the whole dose curve.

Settings: Ebola virus entry reporter assay, ratio channel

Structure (SMILES) | outcome | AC50
CO[C@H]1C[C@@H]2CC[C@@H](C)[C@@](O)(O2)C(=O)C(=O)N2CCCC[C@@H]2C(=O)O[C@H]([C@@H](C)C[C@@H]2CC[C@H](O)[C@H](OC)C2)CC(=O)[C@H](C)C=C(C)[C@@H](O)[C@@H](OC)C(=O)[C@H](C)C[C@H](C)C=CC=CC=C1C | inactive | –
COC(=O)Nc1nc2ccc(C(=O)c3ccccc3)cc2[nH]1 | – | 3430 nM (active)
CN(C)CCCN1c2ccccc2CCc2ccc(Cl)cc21 | – | 5440 nM (active)
CO[C@H]1C[C@@H]2CC[C@@H](C)[C@@](O)(O2)C(=O)C(=O)N2CCCC[C@@H]2C(=O)O[C@H]([C@H](C)C[C@@H]2CC[C@H](OCCO)[C@H](OC)C2)CC(=O)[C@H](C)C=C(C)[C@@H](O)[C@@H](OC)C(=O)[C@H](C)C[C@H](C)C=CC=CC=C1C | inactive | –
CCCNCC(O)COc1ccccc1C(=O)CCc1ccccc1 (centres undefined) | – | 8630 nM (active)
COc1cccc2c1C(=O)c1c(O)c3c(c(O)c1C2=O)C[C@@](O)(C(C)=O)C[C@H]3O[C@H]1C[C@H](N)[C@H](O)[C@H](C)O1 | – | 2730 nM (active)
COC(=O)Nc1nc2ccc(C(=O)c3cccs3)cc2[nH]1 | – | 544 nM (active)
NCCCC(O)(P(=O)(O)O)P(=O)(O)O | inactive | –
COC1=CC(=O)C[C@@H](C)[C@]12Oc1c(Cl)c(OC)cc(OC)c1C2=O | inactive | –
CCC1=C[C@@H]2CN(C1)Cc1c([nH]c3ccccc13)[C@@](C(=O)OC)(c1cc3c(cc1OC)N(C)[C@H]1[C@@](O)(C(=O)OC)[C@H](OC(C)=O)[C@]4(CC)C=CCN5CC[C@]31[C@@H]54)C2 | – | 86.3 nM (active)
CCN(CC)CCNC(=O)c1c(C)[nH]c(/C=C2\C(=O)Nc3ccc(F)cc32)c1C | – | 1530 nM (active)
CC[C@H]1OC(=O)[C@H](C)[C@@H](O[C@H]2C[C@@](C)(OC)[C@@H](O)[C@H](C)O2)C(C)[C@@H](O[C@@H]2O[C@H](C)C[C@H](N(C)C)[C@@H]2O)[C@](C)(OC)C[C@@H](C)C(=O)[C@H](C)[C@@H](O)[C@]1(C)O (some centres undefined) | – | 4850 nM (active)
CN1[C@@H]2CC[C@H]1CC(OC(c1ccccc1)c1ccccc1)C2 (some centres undefined) | – | 3850 nM (active)
CC[C@]1(O)C[C@@H]2CN(CCc3c([nH]c4ccccc34)[C@@](C(=O)OC)(c3cc4c(cc3OC)N(C)[C@H]3[C@@](O)(C(=O)OC)[C@H](OC(C)=O)[C@]5(CC)C=CCN6CC[C@]43[C@@H]65)C2)C1 | – | 122 nM (active)
C[C@@H]1O[C@@H](O[C@H]2CC[C@@]3(C)[C@H](CC[C@@H]4[C@H]3C[C@@H](O)[C@]3(C)[C@@H](C5=CC(=O)OC5)CC[C@]43O)C2)C[C@H](O)[C@@H]1O[C@H]1C[C@H](O)[C@H](O[C@H]2C[C@H](O)[C@@H](O)[C@@H](C)O2)[C@H](C)O1 (stereo in doubt) | – | 1400 nM (active)
CN(C)CCOc1ccc(/C(=C(/CCCl)c2ccccc2)c2ccccc2)cc1 | – | 1090 nM (active)
C[C@]12CC[C@@H]3c4ccc(O)cc4C[C@@H](CCCCCCCCCS(=O)CCCC(F)(F)C(F)(F)F)[C@H]3[C@@H]1CC[C@@H]2O (some centres undefined) | inactive | –
Cc1nnc(C(C)C)n1C1C[C@H]2CC[C@@H](C1)N2CC[C@H](NC(=O)C1CCC(F)(F)CC1)c1ccccc1 (some centres undefined) | inactive | –
CC[C@H]1OC(=O)[C@H](C)[C@@H](O[C@H]2C[C@@](C)(OC)[C@@H](O)[C@H](C)O2)[C@H](C)[C@@H](O[C@@H]2O[C@H](C)C[C@H](N(C)C)[C@@H]2O)[C@](C)(O)C[C@@H](C)CN(C)[C@H](C)[C@@H](O)[C@]1(C)O | – | 3060 nM (active)
CCCCc1oc2ccc(NS(C)(=O)=O)cc2c1C(=O)c1ccc(OCCCN(CCCC)CCCC)cc1 | – | 2430 nM (active)
CN1CCN(CCCN2c3ccccc3Sc3ccc(C(F)(F)F)cc32)CC1 | – | 2730 nM (active)
CCCSc1ccc2nc(NC(=O)OC)[nH]c2c1 | – | 4320 nM (active)
CN1CCC[C@@H]1CCO[C@](C)(c1ccccc1)c1ccc(Cl)cc1 | – | 1530 nM (active)
CC[C@]1(O)C[C@H]2CN(CCc3c([nH]c4ccccc34)[C@@](C(=O)OC)(c3cc4c(cc3OC)N(C=O)[C@H]3[C@@](O)(C(=O)OC)[C@H](OC(C)=O)[C@]5(CC)C=CCN6CC[C@]43[C@@H]65)C2)C1 | – | 137 nM (active)
